Laboratory results reported in PubChem BioAssay (EPA / NIEHS).
Results filed as inconclusive are left out. The source made the active and inactive calls. How the source made its calls, unless noted: active means hit-call score of the fitted dose curve at least 0.9, where 1 is the maximum; inactive means score below 0.9.

How the values were obtained:
[1] = target: Glucocorticoid receptor (Homo sapiens) (UniProt P04150); experiment: ATG_GR_TRANS: Attagene TRANS-FACTORIAL HepG2 Assay for human Glucocorticoid Receptor (GR) (AID 2282978; active means hit-call score of the fitted dose curve at least 0.9, where 1 is the maximum;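 further: activators score as hits since higher reporter transcript over DMSO is fitted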); settings: HepG2 Attagene TRANS GR reporter, mRNA transcription
Chain of Glucocorticoid receptor (Homo sapiens) (P04150 whole entry, looked up): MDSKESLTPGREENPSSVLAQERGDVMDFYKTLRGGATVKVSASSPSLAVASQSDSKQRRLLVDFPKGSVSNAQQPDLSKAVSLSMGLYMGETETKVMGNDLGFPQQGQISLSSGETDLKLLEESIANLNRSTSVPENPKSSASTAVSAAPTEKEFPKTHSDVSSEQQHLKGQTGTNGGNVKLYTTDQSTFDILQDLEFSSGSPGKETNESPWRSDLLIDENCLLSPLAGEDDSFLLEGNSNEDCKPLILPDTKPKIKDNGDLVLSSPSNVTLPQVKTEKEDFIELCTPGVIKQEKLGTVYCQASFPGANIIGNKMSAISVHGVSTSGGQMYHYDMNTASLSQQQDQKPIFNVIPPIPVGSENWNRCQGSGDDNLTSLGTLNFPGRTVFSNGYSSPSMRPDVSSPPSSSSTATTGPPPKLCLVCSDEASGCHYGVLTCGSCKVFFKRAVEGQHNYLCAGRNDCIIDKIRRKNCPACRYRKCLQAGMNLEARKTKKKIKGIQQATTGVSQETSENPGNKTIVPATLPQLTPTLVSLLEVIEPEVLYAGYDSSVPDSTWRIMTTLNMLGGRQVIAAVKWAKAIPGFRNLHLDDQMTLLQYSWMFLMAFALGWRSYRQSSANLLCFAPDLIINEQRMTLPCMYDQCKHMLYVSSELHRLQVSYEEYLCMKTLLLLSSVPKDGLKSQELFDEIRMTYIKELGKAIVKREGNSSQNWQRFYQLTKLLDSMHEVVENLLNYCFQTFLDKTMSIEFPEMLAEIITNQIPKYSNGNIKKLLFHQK
In short: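 Multiplexed TRANS reporter system, HepG2; 24 h exposure; RNA → oligo(dT) RT → reporter-specific PCR → 6-FAM primer extension → HpaI cut → CE fluorescence. Gain-of-signal vs DMSO.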

[2] = target: Oxysterols receptor LXR-alpha (Homo sapiens) (UniProt Q13133); experiment: ATG_LXRa_TRANS: Attagene TRANS-FACTORIAL HepG2 Assay for human Liver X Receptor alpha (LXRa) (AID 2282980; active means hit-call score of the fitted dose curve at least 0.9, where 1 is the maximum); settings: HepG2 Attagene TRANS reporter, LXRa transactivation
Chain of Oxysterols receptor LXR-alpha (Homo sapiens) (Q13133 whole entry, looked up): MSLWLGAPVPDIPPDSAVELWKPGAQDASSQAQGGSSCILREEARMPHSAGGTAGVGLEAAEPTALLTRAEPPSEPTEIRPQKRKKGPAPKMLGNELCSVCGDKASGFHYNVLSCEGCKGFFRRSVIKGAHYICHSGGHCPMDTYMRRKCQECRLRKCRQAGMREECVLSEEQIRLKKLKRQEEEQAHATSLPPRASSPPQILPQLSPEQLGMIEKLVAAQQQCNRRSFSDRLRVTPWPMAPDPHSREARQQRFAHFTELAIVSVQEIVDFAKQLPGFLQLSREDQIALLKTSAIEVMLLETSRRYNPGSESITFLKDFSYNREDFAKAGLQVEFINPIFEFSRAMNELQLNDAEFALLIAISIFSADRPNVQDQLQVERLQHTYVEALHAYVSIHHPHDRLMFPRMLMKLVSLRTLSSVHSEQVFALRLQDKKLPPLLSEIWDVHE
In short: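 Transient HepG2 transfectants, 24 h dosing, RT-PCR/CE mRNA reporter quantitation; gain-of-signal vs DMSO.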

[3] = target: Oxysterols receptor LXR-beta (Homo sapiens) (UniProt P55055); experiment: ATG_LXRb_TRANS: Attagene TRANS-FACTORIAL HepG2 Assay for human Liver X Receptor beta (LXRb) (AID 2282981; active means hit-call score of the fitted dose curve at least 0.9, where 1 is the maximum); settings: HepG2 Attagene TRANS GAL4-LXRb reporter, mRNA
Chain of Oxysterols receptor LXR-beta (Homo sapiens) (P55055 whole entry, looked up, the tested form may be a part): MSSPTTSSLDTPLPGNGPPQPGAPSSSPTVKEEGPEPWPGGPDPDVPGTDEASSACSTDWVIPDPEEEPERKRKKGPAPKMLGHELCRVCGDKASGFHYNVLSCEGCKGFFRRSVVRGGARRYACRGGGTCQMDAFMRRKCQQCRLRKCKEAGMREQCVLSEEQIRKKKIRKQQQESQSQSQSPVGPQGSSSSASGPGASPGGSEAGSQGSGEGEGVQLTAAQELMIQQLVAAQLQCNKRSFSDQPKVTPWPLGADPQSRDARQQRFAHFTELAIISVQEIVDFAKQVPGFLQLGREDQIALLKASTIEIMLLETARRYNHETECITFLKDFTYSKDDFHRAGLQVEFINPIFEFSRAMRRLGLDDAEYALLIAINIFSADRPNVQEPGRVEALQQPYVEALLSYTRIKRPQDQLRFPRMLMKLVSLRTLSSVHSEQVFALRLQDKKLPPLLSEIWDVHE
In short: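 Transient transfection HepG2 (multiplexed RTUs, GAL4-UAS); NR-Gal4 chimera; 24 h exposure; RNA → RT-PCR → 6-FAM primer extension → HpaI → CE; increase vs DMSO.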

[4] = target: Hepatocyte nuclear factor 4-alpha (Homo sapiens) (UniProt P41235); experiment: ATG_HNF4a_TRANS: Attagene TRANS-FACTORIAL HepG2 Assay for human Hepatocyte Nuclear Factor 4 alpha (HNF4a) (AID 2282982; active means hit-call score of the fitted dose curve at least 0.9, where 1 is the maximum); settings: HepG2 HNF4a transactivation reporter, mRNA readout
Chain of Hepatocyte nuclear factor 4-alpha (Homo sapiens) (P41235 whole entry, looked up, the tested form may be a part): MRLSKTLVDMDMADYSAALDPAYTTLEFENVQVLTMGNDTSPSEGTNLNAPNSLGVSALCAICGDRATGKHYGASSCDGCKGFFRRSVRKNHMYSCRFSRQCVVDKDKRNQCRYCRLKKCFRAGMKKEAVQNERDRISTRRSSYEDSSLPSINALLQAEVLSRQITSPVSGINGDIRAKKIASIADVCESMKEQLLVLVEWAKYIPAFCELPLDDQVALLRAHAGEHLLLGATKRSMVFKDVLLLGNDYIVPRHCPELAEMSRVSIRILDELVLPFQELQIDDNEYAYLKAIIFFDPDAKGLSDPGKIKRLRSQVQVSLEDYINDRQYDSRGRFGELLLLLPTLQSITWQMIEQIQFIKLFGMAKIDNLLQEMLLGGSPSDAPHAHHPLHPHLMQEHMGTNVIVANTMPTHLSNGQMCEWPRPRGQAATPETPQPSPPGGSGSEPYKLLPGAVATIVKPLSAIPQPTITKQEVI
In short: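 Readout is fluorescent reporter-transcript fragments resolved by capillary electrophoresis after RT-PCR from HepG2 cells dosed for 24 h. Cells carried transfected GAL4-UAS reporter constructs measuring exogenous NR-GAL4 chimera activity; DMSO served as baseline.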

[5] = ATG_M_06_TRANS: Attagene TRANS-FACTORIAL HepG2 Assay for M06 Transcription Factor (Internal Marker) (AID 2282983; active means hit-call score of the fitted dose curve at least 0.9, where 1 is the maximum;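 further: reporter transcript level by RT-PCR then capillary electrophoresis fluorescence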); settings: HepG2 Attagene TRANS M06 internal marker reporter
In short: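 Measured by capillary electrophoresis of fluorescently labelled RT-PCR products, this endpoint reflects reporter mRNA in HepG2 cells harbouring exogenous NR-GAL4 reporter constructs after 24 h exposure, with DMSO as baseline.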

[6] = ATG_M_32_TRANS: Attagene TRANS-FACTORIAL HepG2 Assay for M32 Transcription Factor (Internal Marker) (AID 2282984; active means hit-call score of the fitted dose curve at least 0.9, where 1 is the maximum;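 further: transcript level of a background control reporter unit measured by RT-PCR and capillary electrophoresis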); settings: HepG2 Attagene TRANS M32 internal marker reporter
In short: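 Measures reporter mRNA induction in human HepG2 liver cells after 24 h chemical treatment. Transcripts from transiently transfected GAL4-UAS reporter units are amplified, fluorescently labelled and sized by capillary electrophoresis; gain of signal relative to DMSO.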

[7] = target: Nuclear receptor subfamily 4 group A member 2 (Homo sapiens) (UniProt P43354); experiment: ATG_NURR1_TRANS: Attagene TRANS-FACTORIAL HepG2 Assay for human Nuclear Receptor Related Protein 1 (NURR1) (AID 2282985; active means hit-call score of the fitted dose curve at least 0.9, where 1 is the maximum); settings: HepG2 Attagene TRANS reporter, mRNA readout
Chain of Nuclear receptor subfamily 4 group A member 2 (Homo sapiens) (P43354 whole entry, looked up, the tested form may be a part): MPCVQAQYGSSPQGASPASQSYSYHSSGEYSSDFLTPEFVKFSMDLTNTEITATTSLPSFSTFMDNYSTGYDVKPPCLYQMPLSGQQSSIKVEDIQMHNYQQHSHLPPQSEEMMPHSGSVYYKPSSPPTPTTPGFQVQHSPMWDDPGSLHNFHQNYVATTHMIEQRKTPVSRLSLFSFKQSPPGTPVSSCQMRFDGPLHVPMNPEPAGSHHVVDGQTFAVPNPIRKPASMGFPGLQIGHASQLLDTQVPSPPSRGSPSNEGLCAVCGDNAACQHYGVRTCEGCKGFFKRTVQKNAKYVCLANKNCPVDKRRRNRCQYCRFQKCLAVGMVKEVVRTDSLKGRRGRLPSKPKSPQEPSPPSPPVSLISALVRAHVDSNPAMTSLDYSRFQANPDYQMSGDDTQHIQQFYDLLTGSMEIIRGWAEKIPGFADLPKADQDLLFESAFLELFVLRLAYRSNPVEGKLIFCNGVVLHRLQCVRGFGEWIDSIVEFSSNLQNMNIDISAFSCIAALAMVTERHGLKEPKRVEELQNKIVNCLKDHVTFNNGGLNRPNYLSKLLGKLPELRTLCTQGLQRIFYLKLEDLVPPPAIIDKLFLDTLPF
In short: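 Transient transfection of HepG2, human liver cells, with multiple GAL4-UAS reporter transcription units. Cells dosed 24 h, RNA isolated, reverse-transcribed, PCR-amplified, FAM-labelled, HpaI-digested, sized by capillary electrophoresis. DMSO served as negative control.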

[8] = target: Transcriptional activator Myb (Homo sapiens) (UniProt P10242); experiment: ATG_Myb_CIS: Attagene CIS-FACTORIAL HepG2 Assay for human Myeloblastosis (Myb) Proto-Oncogene Transcription Factor (AID 2282986); settings: HepG2 Attagene CIS-FACTORIAL Myb reporter transcription; actives raise or lower the signal
Chain of Transcriptional activator Myb (Homo sapiens) (P10242 whole entry, looked up): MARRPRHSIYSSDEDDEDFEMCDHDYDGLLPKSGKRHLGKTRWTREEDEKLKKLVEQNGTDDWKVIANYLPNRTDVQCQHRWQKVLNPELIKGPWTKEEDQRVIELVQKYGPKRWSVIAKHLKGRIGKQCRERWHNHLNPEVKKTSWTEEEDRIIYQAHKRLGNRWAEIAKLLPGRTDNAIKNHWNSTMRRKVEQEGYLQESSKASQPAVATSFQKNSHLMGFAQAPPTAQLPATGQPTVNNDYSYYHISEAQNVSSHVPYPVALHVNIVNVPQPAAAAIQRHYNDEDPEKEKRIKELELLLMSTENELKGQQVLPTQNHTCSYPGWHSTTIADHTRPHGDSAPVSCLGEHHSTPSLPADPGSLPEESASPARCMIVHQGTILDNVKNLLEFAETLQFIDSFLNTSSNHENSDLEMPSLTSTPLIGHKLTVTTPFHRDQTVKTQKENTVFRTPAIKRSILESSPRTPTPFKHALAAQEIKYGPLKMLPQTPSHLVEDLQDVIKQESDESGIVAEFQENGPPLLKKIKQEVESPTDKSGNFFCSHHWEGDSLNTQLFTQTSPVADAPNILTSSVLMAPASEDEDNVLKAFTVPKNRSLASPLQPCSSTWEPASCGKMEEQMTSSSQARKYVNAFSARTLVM
In short: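 Endogenous transcription factor activity at a Myb-responsive cis element is reported in human liver HepG2 cells after 24 h chemical treatment. Reporter mRNA is detected by RT-PCR and capillary electrophoresis fluorescence, with DMSO as baseline.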

[9] = target: Nuclear respiratory factor 1 (Homo sapiens) (UniProt Q16656); experiment: ATG_NRF1_CIS: Attagene CIS-FACTORIAL HepG2 Assay for human Nuclear Respiratory Factor 1 (NRF1) Orphan Gene (AID 2282987); settings: HepG2 NRF1 cis-element reporter, Attagene multiplex; actives raise or lower the signal
Chain of Nuclear respiratory factor 1 (Homo sapiens) (Q16656 whole entry, looked up): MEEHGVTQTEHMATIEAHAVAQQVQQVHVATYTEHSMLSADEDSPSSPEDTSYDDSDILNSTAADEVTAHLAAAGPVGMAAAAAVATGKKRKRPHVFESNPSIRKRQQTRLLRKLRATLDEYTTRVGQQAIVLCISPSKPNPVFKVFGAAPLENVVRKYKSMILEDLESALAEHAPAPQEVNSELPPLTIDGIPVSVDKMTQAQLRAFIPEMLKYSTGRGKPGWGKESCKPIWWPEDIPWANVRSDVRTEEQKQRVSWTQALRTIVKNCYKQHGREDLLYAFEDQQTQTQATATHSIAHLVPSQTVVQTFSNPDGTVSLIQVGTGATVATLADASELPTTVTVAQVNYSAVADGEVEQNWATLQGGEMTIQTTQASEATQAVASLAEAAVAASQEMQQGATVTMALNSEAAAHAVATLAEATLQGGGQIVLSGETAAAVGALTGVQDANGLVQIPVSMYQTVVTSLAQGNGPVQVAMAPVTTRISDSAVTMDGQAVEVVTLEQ
In short: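 Human hepatoma HepG2 cells carrying transfected promoter-regulated reporter units were incubated with test chemicals for 24 h. Reporter transcripts were measured by RT-PCR plus capillary electrophoresis, and endpoints derived by bidirectional fitting with DMSO as baseline.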

[10] = ATG_NFI_CIS: Attagene CIS-FACTORIAL HepG2 Assay for human Nuclear Factor I (NFI) (AID 2282989); settings: HepG2 cis-regulatory reporter, NFI response element transcription; actives raise or lower the signal
In short: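 After transient transfection of HepG2 with cis-promoter reporter constructs and 24 h dosing, RNA is reverse-transcribed, amplified, 6-FAM end-labelled and HpaI-digested before capillary analysis. Bidirectional curve fitting against DMSO.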

[11] = target: Myc proto-oncogene protein (Homo sapiens) (UniProt P01106); experiment: ATG_Myc_CIS: Attagene CIS-FACTORIAL HepG2 Assay for human Myelocytomatosis (Myc) Proto-Oncogene Transcription Factor (AID 2282990); settings: HepG2, Attagene cis-reporter transcription factor activity; actives raise or lower the signal
Chain of Myc proto-oncogene protein (Homo sapiens) (P01106 whole entry, looked up): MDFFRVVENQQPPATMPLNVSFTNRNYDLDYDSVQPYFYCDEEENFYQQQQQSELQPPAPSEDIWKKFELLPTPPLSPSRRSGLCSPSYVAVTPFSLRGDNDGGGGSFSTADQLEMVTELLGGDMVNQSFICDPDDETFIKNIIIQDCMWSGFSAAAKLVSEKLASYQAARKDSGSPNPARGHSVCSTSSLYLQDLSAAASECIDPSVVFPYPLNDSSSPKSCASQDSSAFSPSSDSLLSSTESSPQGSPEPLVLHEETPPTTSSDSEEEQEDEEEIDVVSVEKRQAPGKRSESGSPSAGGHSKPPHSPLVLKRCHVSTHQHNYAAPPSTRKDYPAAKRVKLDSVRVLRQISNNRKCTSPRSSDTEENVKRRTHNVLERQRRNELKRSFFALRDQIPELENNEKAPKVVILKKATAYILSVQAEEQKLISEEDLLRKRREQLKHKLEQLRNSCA
In short: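 Cells of the HepG2 human liver line bear multiple cis-driven reporter transcription units. Reporter mRNA after 24 h exposure is reverse-transcribed, amplified, labelled and resolved by capillary electrophoresis, with gain- or loss-of-signal fitting relative to DMSO.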

[12] = ATG_NF_kB_CIS: Attagene CIS-FACTORIAL HepG2 Assay for human Nuclear Factor Kappa B (NF-kB) (AID 2282991); settings: HepG2 Attagene cis-factorial NF-kB reporter mRNA; actives raise or lower the signal
In short: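 Multiplexed cis-reporter assay in transiently transfected HepG2. 24 h treatment; RNA isolated, RT-PCR, labelled fragments resolved by CE. DMSO baseline.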

[13] = ATG_NRF2_ARE_CIS: Attagene CIS-FACTORIAL HepG2 Assay for human Nuclear Factor Erythroid 2 Related Factor 2 (NFR2) response to Antioxidant Response Elements (ARE) (AID 2282992); settings: HepG2 Attagene ARE/NRF2 reporter, transcription factor activity; actives raise or lower the signal
In short: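 Cis-factorial assay: transfected HepG2 reporter library, 24 h dosing, mRNA readout via RT-PCR/CE; DMSO-referenced bidirectional analysis.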

[14] = ATG_Oct_MLP_CIS: Attagene CIS-FACTORIAL HepG2 Assay for human Octamer-Binding Transcription Factor (Oct) (AID 2282993); settings: HepG2 Attagene cis-factorial Oct reporter, mRNA; actives raise or lower the signal
In short: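 Cells of the HepG2 line express promoter-controlled reporter sequences whose mRNA levels, after 24 h treatment, are measured by RT-PCR and capillary electrophoresis. Increases and decreases are scored relative to DMSO.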

[15] = target: Cellular tumor antigen p53 (Homo sapiens) (UniProt P04637); experiment: ATG_p53_CIS: Attagene CIS-FACTORIAL HepG2 Assay for human p53 Transcription Factor (AID 2282994); settings: HepG2 p53 cis-element reporter, Attagene mRNA; actives raise or lower the signal
In short: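 Using HepG2 hepatoma cells carrying cis-acting multiplexed reporters, mRNA induction is detected after a 24 h exposure. Gain- and loss-of-signal responses are fitted relative to DMSO-treated cells.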

[16] = BSK_3C_TissueFactor: BioMAP Diversity Plus: 3C Assay for Tissue Factor Biomarker Activity (AID 2282997); settings: BioMAP 3C HUVEC, tissue factor biomarker readout; actives raise or lower the signal
In short: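 Values derive from bidirectional curve fitting against DMSO of Tissue Factor ELISA signals, taken 24 h after dosing primary human umbilical vein endothelial cells.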

[17] = target: Estrogen-related receptor gamma (Homo sapiens) (UniProt P62508); experiment: ATG_ERRg_TRANS: Attagene TRANS-FACTORIAL HepG2 Assay for human Estrogen-Related Receptor gamma (ERRg) (AID 2282977; active means hit-call score of the fitted dose curve at least 0.9, where 1 is the maximum;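 further: hits increase reporter signal over DMSO so potencies reflect activators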); settings: HepG2 Attagene TRANS reporter, ERRg transactivation
In short: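 Transfect HepG2 with multiple GAL4-UAS reporter transcription units; dose chemicals 24 h; isolate RNA, reverse-transcribe with oligo(dT), PCR-amplify, label with 6-FAM, digest with HpaI; size fragments by capillary electrophoresis. DMSO serves as negative control.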

[18] = target: Bile acid receptor (Homo sapiens) (UniProt Q96RI1); experiment: ATG_FXR_TRANS: Attagene TRANS-FACTORIAL HepG2 Assay for Farnesoid X Receptor (FXR) (AID 2282979; active means hit-call score of the fitted dose curve at least 0.9, where 1 is the maximum;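 further: hits raise reporter mRNA above DMSO so AC50 marks FXR activation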); settings: HepG2 Attagene TRANS FXR-GAL4 reporter transcription
Chain of Bile acid receptor (Homo sapiens) (Q96RI1 whole entry, looked up, the tested form may be a part): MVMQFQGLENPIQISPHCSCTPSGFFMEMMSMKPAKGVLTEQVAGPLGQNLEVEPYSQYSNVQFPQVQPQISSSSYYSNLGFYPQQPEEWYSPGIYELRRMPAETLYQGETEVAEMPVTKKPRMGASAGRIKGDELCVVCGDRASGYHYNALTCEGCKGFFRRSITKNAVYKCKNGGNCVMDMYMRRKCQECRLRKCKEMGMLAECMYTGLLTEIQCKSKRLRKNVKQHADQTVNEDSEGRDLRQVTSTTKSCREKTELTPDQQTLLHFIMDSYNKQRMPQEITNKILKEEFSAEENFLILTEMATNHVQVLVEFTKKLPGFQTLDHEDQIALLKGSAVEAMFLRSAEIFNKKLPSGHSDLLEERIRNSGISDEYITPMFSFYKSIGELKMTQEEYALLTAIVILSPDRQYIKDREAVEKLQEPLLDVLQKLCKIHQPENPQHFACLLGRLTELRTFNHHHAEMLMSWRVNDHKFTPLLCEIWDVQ
In short: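 Chimeric FXR-GAL4 activity in transiently transfected human HepG2 liver cells is scored as induction of reporter mRNA after 24 h of dosing. Detection uses RT-PCR with fluorescent labelling and capillary electrophoresis, with DMSO serving as baseline.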

Measured: AC50

CCOP(=S)(OCC)Oc1nc(Cl)n(C(C)C)n1
active: [2] 14.9 µM | [3] 16.4 µM | [13] 1.74 µM
not listed: [17] | [18]
inactive: all other assays above

CCNC(=O)NC(=O)C(C#N)=NOC
inactive: [17] | [3] | [4] | [7] | [8] | [9] | [10] | [13] | [14] | [16]

Cc1nc(N(C)C)nc(OC(=O)N(C)C)c1C
inactive: [1] | [18] | [7] | [8] | [9] | [10] | [13] | [14] | [16]

CC(C)=CC1C(C(=O)OCc2coc(Cc3ccccc3)c2)C1(C)C (centres undefined)
active: [7] 33.9 µM | [13] 13.8 µM | [14] 6.38 µM
not listed: [6] | [11] | [15] | [17]
inactive: all other assays above

CCCC(=NOCC)C1=C(O)CC(CC(C)SCC)CC1=O (centres undefined)
not listed: [5] | [17] | [18]
inactive: all other assays above
